This assay has as its system Sodium/Iodide Symporter (NIS), SLC5A5 (gene 6528). Briefly: CPHEA_Stoker_NIS_Inhibition_RAIU: CPHEA's Radioactive Iodide Uptake (RAIU) Assay for Sodium/Iodide Symporter (NIS) Inhibition, Stoker and Laws Labs (AID 2283841). The gist of the method: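 HEK293T cells stably expressing human NIS (hNIS-HEK293T-EPA) were exposed to test chemicals at 0.001–100uM (0.5% final DMSO) with 125I at a final 329pM in HBSS/10mM HEPES pH 7.4. After 2 hours at room temperature and ice-cold washes, intracellular 125I was counted as CPM and normalized to DMSO wells.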

The values that follow come from PubChem BioAssay (EPA / NIEHS).

Records with an inconclusive call do not appear. The source made the active and inactive calls. The calls were made as follows: active = hit-call score of the fitted dose curve at least 0.9, where 1 is the maximum; inconclusive = response in the unintended direction; inactive = score below 0.9.

Regarding `CCCCCCCCCCCC`, the result was inactive.

As to `O=C(CC(=O)C(F)(F)C(F)(F)C(F)(F)F)c1cccs1`, the AC50 is 13.5 µM (active).

In the case of `CCCCCCc1ccc(N)cc1`, the result was inactive.

With `O=C(O)CCC(F)(F)C(F)(F)C(F)(F)C(F)(F)C(F)(F)F`, the outcome was inactive.
